# Source: PubChem BioAssay (Broad Institute)
# A selection: hits, their analogues and other compounds. The true share with any hit is near 8.1%.
# Hedgehog inh = blocks Sonic Hedgehog signaling; inhibition, % (no concentration beside the values); AID 2313; Shh-LIGHT2 Gli-luciferase reporter, 30 h; hit rate 2.1% among 22,000;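 active = mean inhibition across valid replicates above about 65%, limit read from the data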;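 note: pathway switched on by Shh-conditioned medium diluted 1 in 25 in low serum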
# NOMO-1 viab = STK33 inhibitor candidate reducing NOMO-1 cell viability | NOMO-1 AML viability, CellTiter-Glo luminescence, 72 h | inhibition, % (test concentration not listed) | hit rate 7.5% among 37,000; in the data active = inhibition above about 80%
# MITF inh = MITF inhibition | TRPM1 promoter luciferase, luminescence, 24 h | inhibition, % (no concentration beside the values) | hit rate 0.28% among 37,000 | AID 2240; in the data active = inhibition above about 85%;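 note: human melanocyte line stably carrying TRPM1 promoter luciferase reporter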
# Starred values were filed as active, the others as inactive; ? = inconclusive; nt = no result shown.
SMILES,Hedgehog inh,NOMO-1 viab,MITF inh
CC(=O)Nc1ccc(NC(=O)CN(c2ccc(Cl)c(C(F)(F)F)c2)S(C)(=O)=O)cc1,nt,99*,7
C[C@H](CO)N1C[C@H](C)[C@@H](CN(C)C(=O)NC2CCCCC2)Oc2c(NC(=O)c3nc4ccccc4s3)cccc2C1=O,-12,15,-12
C[C@H](CO)N1C[C@H](C)[C@@H](CN(C)Cc2ccc(Cl)c(Cl)c2)Oc2ccc(NC(=O)Nc3ccccc3)cc2C1=O,-24,?,15
COc1ccc(-c2oc3c(OC)c(OC)c(OC)c(O)c3c(=O)c2OC)cc1OC,24,107*,-21
C[C@H](CO)N1C[C@H](C)[C@H](CN(C)Cc2ccncc2)Oc2ccc(NC(=O)Nc3cccc4ccccc34)cc2C1=O,nt,98*,7
C[C@@H]1CN([C@@H](C)CO)C(=O)c2cccc(NC(=O)NC3CCCCC3)c2O[C@@H]1CN(C)Cc1ccc(Cl)c(Cl)c1,-16,100*,0
O=C(Cn1c(=O)oc2ccccc21)Nc1sc2c(c1C(=O)O)CCCC2,nt,-7,0
C[C@H]1CN([C@@H](C)CO)C(=O)c2cc(NS(=O)(=O)c3ccc(F)cc3)ccc2O[C@@H]1CN(C)Cc1ccc(Cl)c(Cl)c1,19,110*,29
C[C@H]1CN([C@@H](C)CO)C(=O)c2cc(NS(=O)(=O)c3ccccc3)ccc2O[C@@H]1CN(C)Cc1ccc(Oc2ccccc2)cc1,20,68,19
COc1ccc(CN(C)C[C@@H]2Oc3ccc(NC(=O)Nc4ccc(F)cc4)cc3C(=O)N([C@@H](C)CO)C[C@@H]2C)cc1,nt,26,-7
C[C@@H]1CN([C@H](C)CO)C(=O)c2cc(NC(=O)Cn3cnnn3)ccc2O[C@@H]1CN(C)C(=O)Nc1ccccc1,37,13,-21
O=C(NCCCO)C(=O)NCC1COc2ccccc2O1 (centres undefined),nt,-12,-11
C[C@@H]1CCCCO[C@@H](CN(C)Cc2ccc(C(=O)Nc3ccccc3N)cc2)[C@@H](C)CN([C@H](C)CO)C(=O)c2cc(NC(=O)c3ccncc3)ccc2O1,nt,62,-11
C[C@@H]1CN([C@@H](C)CO)C(=O)c2cccc(NC(=O)Nc3ccc4c(c3)OCO4)c2O[C@@H]1CN(C)Cc1ccc(C(=O)Nc2ccccc2N)cc1,nt,142*,9
COC(=O)c1ccccc1NC(=O)CCSc1ccc(C)cc1,nt,-16,-53
CC(=O)c1cn(CC(=O)Nc2ccccc2)c2ccccc12,nt,19,36
C[C@@H]1CN([C@@H](C)CO)C(=O)c2cccc(NS(=O)(=O)c3ccc(Cl)cc3)c2O[C@H]1CN(C)Cc1ccc(C(=O)Nc2ccccc2N)cc1,nt,48,-11
C[C@@H]1CCOC(=O)C=CC=CC(=O)O[C@@H]2C[C@H]3O[C@@H]4C=C(C(=O)O)CC[C@]4(COC(=O)[C@H]1O)[C@]2(C)[C@]31CO1,4,121*,65
CCC(C)CCCCCCCCC1CC(=O)NC(CCC(N)=O)C(=O)NC(CC(C)C)C(=O)NC(CC(C)C)C(=O)NC(C(C)C)C(=O)NC(CC(=O)O)C(=O)NC(CC(C)C)C(=O)NC(C(C)C)C(=O)O1 (centres undefined),8,111*,29
C[C@@H]1CN([C@H](C)CO)C(=O)Cc2cc(NC(=O)Nc3ccc(F)cc3)ccc2O[C@@H]1CN(C)Cc1ccccc1,13,52,2
COCCCNC(=O)c1cc(-c2ccccn2)nc2ccc(Br)cc12,nt,8,13
C[C@H]1CN([C@@H](C)CO)C(=O)Cc2cc(NC(=O)NC3CCCCC3)ccc2O[C@H]1CN(C)Cc1ccc(-c2ccccc2)cc1,37,114*,25
COc1ccc(/C=C/C(=O)CC(=O)/C=C/c2cccc(O)c2OC)cc1O,69*,115*,36
COc1ccc(CN(C)C[C@@H]2Oc3ccc(NC(=O)CCCCCC(=O)Nc4ccccc4N)cc3CC(=O)N([C@H](C)CO)C[C@H]2C)cc1,nt,42,-14
CCN(CC(=O)Nc1ccc(I)cc1)S(=O)(=O)c1ccc(Cl)cc1,nt,32,3
SMILES,Hedgehog inh,NOMO-1 viab,MITF inh
C[C@@H]1CN([C@@H](C)CO)C(=O)c2cc(NC(=O)Cc3cn(C)c4ccccc34)ccc2O[C@@H]1CN(C)Cc1ccc(C(=O)Nc2ccccc2N)cc1,nt,99*,0
COc1ccc(S(=O)(=O)N(C)C[C@H]2Oc3ccc(NC(=O)Nc4cccc5ccccc45)cc3CC(=O)N([C@H](C)CO)C[C@H]2C)cc1,-10,10,17
CCc1ccc(OCC(=O)Nc2cccnc2)c(Br)c1,nt,25,-23
CC(C)C(NC=O)C(=O)N1CCC2Oc3ccc(cc3)/C=C\NC(=O)C(Cc3ccccc3)NC(=O)C21 (centres undefined),-9,nt,nt
C[C@@H]1CN([C@@H](C)CO)C(=O)Cc2cc(NC(=O)Nc3ccc(C(F)(F)F)cc3)ccc2O[C@@H]1CN(C)S(=O)(=O)c1ccccc1,-43,112*,44
C[C@@H]1CN([C@@H](C)CO)C(=O)c2cccc(NC(=O)NC3CCCCC3)c2O[C@H]1CN(C)C(=O)Nc1ccccc1,-17,-5,3
Cc1cc2ncc(-c3ccnc(SCc4c(Cl)cccc4Cl)n3)c(C)n2n1,-26,16,-2
C[C@H]1CN([C@@H](C)CO)C(=O)c2cc(NS(=O)(=O)c3ccccc3)ccc2O[C@@H]1CN(C)Cc1ccccc1,nt,4,-15
C[C@@H]1CN([C@@H](C)CO)C(=O)Cc2cc(NS(C)(=O)=O)ccc2O[C@@H]1CN(C)Cc1ccc(Cl)c(Cl)c1,14,6,1
